Experimental findings from PubChem BioAssay (NCI) are described below.

About 83,000 compounds went through this panel and 20% of them were active in at least one assay; those are over-represented in the sample as a whole.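 Negative percent growth values reflect cell death: -40 means 40% of the cells present at the start died, and -100 means all died.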 Unmarked numbers belong to inactive results. The source made the active and inactive calls. The calls were made as follows: active = growth percent below 10; inactive = the rest.

Some test systems named below: NCI-H23 lung; NCI-H226 lung; NCI-H322M lung; HOP-62 NSCLC; NCI-H460 lung; HOP-92 NSCLC; NCI-H522 lung; A549/ATCC NSCLC; 786-0 renal; COLO 205 colon; DU-145 prostate; K-562 leukemia; MALME-3M melanoma; MDA-MB-231 breast; RXF 393 renal; SF-268 CNS; SF-295 CNS; SF-539 CNS; UACC-257 melanoma; M14 melanoma.
Common to all, as to assay: NCI-60 one-dose screen, 48 h (100 = growth as untreated, 0 = no growth, -100 = all killed)
Settings in all cases: 10 µM unless noted

Regarding `COc1ccc(COc2cc3oc(=O)c4cc(C(C)O)ccc4c3cc2OC)cc1` (stereo not given), the growth with NCI-H23 lung is 70.8%; in the assay with NCI-H226 lung, 55.4%; in the assay with NCI-H322M lung, 83.8%; in the assay with HOP-62 NSCLC, 36.9%; in the assay on NCI-H460 lung, 58.4%; in the assay on HOP-92 NSCLC, 55.2%. For the same molecule, the growth was 35.1% with NCI-H522 lung; 48.6% in the assay on A549/ATCC NSCLC; 62.4% with 786-0 renal; 49.3% in the assay on COLO 205 colon; 94.9% in the assay on DU-145 prostate; 20.1% in the assay with K-562 leukemia. Moreover, the growth in the assay on MALME-3M melanoma was 66.8%; in the assay on MDA-MB-231 breast, 67.2%; with RXF 393 renal, 47.8%; in the assay with SF-268 CNS, 55.8%; with SF-295 CNS, 49%; in the assay with SF-539 CNS, 60.7%. The growth in the assay with UACC-257 melanoma was 42.8%; in the assay on M14 melanoma, 57.6%.

Turning to `CO[C@@H](C)Cn1c(=O)n(C)c2cnc3ccc(-c4cncc(C(C)(C)O)c4)cc3c21`, the growth in the assay on NCI-H23 lung is -2.1% (active); in the assay on NCI-H226 lung, -12.7% (active); in the assay on NCI-H322M lung it was -15.2% (active); with HOP-62 NSCLC, -14.5% (active); with NCI-H460 lung, 5.83% (active); in the assay with HOP-92 NSCLC it was -24% (active). Also, the growth is 3.46% (active) with NCI-H522 lung; -11.7% (active) with A549/ATCC NSCLC; -11.1% (active) with 786-0 renal; -24.6% (active) with COLO 205 colon; 13% in the assay with DU-145 prostate; 14.8% with K-562 leukemia. Also, the growth in the assay with MALME-3M melanoma is -36% (active); in the assay with MDA-MB-231 breast it was 6.56% (active); in the assay on RXF 393 renal, -47.2% (active); in the assay on SF-268 CNS it was 7.58% (active); in the assay on SF-295 CNS, -39.6% (active); in the assay with SF-539 CNS it was -39.5% (active). The growth is -16.6% (active) with UACC-257 melanoma and 3.8% (active) with M14 melanoma.

As for `CS(=O)(=O)N1CCc2c(-c3cnc(N)nc3)nc(N3CCOCC3)nc21`, the growth was 22.9% in the assay with NCI-H23 lung; 5.8% (active) in the assay with NCI-H226 lung; -12.9% (active) in the assay with NCI-H322M lung; 4.78% (active) in the assay on HOP-62 NSCLC; 10% with NCI-H460 lung; -22.5% (active) with HOP-92 NSCLC. In addition, the growth is 10.5% with NCI-H522 lung; -0.665% (active) in the assay with A549/ATCC NSCLC; -13.7% (active) with 786-0 renal; -6.6% (active) in the assay with COLO 205 colon; 13.5% in the assay with DU-145 prostate; 22.3% with K-562 leukemia. The growth in the assay with MALME-3M melanoma is -17.6% (active); in the assay on MDA-MB-231 breast, 30.4%; in the assay with RXF 393 renal, -36.2% (active); in the assay with SF-268 CNS, 14.7%; with SF-295 CNS it was -34.7% (active); in the assay with SF-539 CNS, -45.1% (active). Moreover, the growth is -18% (active) in the assay with UACC-257 melanoma and 10.4% in the assay on M14 melanoma.

With `Cc1cc([C@@H](C)Nc2ccccc2C(=O)O)c2nc(N3CCOCC3)cc(=O)n2c1`, the growth with NCI-H23 lung is 54.8%; with NCI-H226 lung, 55.4%; with NCI-H322M lung, 39.9%; in the assay with HOP-62 NSCLC it was 37.5%; in the assay with NCI-H460 lung it was 22.6%; with HOP-92 NSCLC, 13.7%. The growth with NCI-H522 lung was 42.3%; with A549/ATCC NSCLC, 32%; in the assay on 786-0 renal, 18.6%; in the assay with COLO 205 colon, -5.47% (active); in the assay on DU-145 prostate, 57.2%; with K-562 leukemia it was 66.9%. The growth with MALME-3M melanoma was 40.7%; in the assay with MDA-MB-231 breast, 60.3%; in the assay with RXF 393 renal, -21.1% (active); in the assay with SF-268 CNS, 47.6%; in the assay with SF-295 CNS, 9.97% (active); with SF-539 CNS, 19.7%. In addition, the growth in the assay with UACC-257 melanoma was 32.8%; in the assay on M14 melanoma, 45.9%.

`FC(F)c1nc2ccccc2n1-c1nc(N2CCOCC2)nc(N2CCOCC2)n1`: the growth with NCI-H23 lung was 0.202% (active); in the assay with NCI-H226 lung it was -3.17% (active); in the assay with NCI-H322M lung, -22.6% (active); with HOP-62 NSCLC, -15.1% (active); in the assay with NCI-H460 lung, 7.27% (active); in the assay on HOP-92 NSCLC, -32.2% (active). Also, the growth is -1.95% (active) in the assay on NCI-H522 lung; -17.2% (active) in the assay with A549/ATCC NSCLC; -32.8% (active) in the assay with 786-0 renal; -25.1% (active) with COLO 205 colon; 6.49% (active) in the assay with DU-145 prostate; 13.1% in the assay on K-562 leukemia. Also, the growth with MALME-3M melanoma was -26.7% (active); with MDA-MB-231 breast it was 15.7%; in the assay with RXF 393 renal it was -44.5% (active); in the assay on SF-268 CNS, 2.79% (active); in the assay with SF-295 CNS, -44.6% (active); with SF-539 CNS, -45.3% (active). The growth is -27.3% (active) in the assay on UACC-257 melanoma and 3% (active) in the assay with M14 melanoma.

Consider `O=C(Cn1ccc2ccccc21)Nc1ccc(-c2nc3ccccc3s2)cc1`, for which the growth with NCI-H23 lung is 94%; in the assay on NCI-H226 lung, 102%; with NCI-H322M lung it was 98.8%; with HOP-62 NSCLC, 103%; with NCI-H460 lung, 105%; in the assay on HOP-92 NSCLC it was 105%. For the same molecule, the growth in the assay on NCI-H522 lung was 102%; in the assay on A549/ATCC NSCLC it was 98.3%; in the assay on 786-0 renal, 103%; in the assay on COLO 205 colon, 101%; with DU-145 prostate, 101%; with K-562 leukemia, 103%. In addition, the growth with MALME-3M melanoma was 108%; in the assay on MDA-MB-231 breast, 108%; with RXF 393 renal, 113%; in the assay on SF-268 CNS it was 96.6%; in the assay on SF-295 CNS, 103%; in the assay on SF-539 CNS it was 102%. Moreover, the growth in the assay on UACC-257 melanoma is 100%; with M14 melanoma it was 108%.

`CC(=O)C1=C(C)NC(SCc2nnc(-c3ccc(C)cc3)o2)=NC1c1ccc(F)cc1` (stereo not given): the growth was 95.2% in the assay on NCI-H23 lung; 89.6% in the assay on NCI-H226 lung; 92.8% in the assay with NCI-H322M lung; 95.2% in the assay with HOP-62 NSCLC; 106% with NCI-H460 lung; 96.4% with HOP-92 NSCLC. The growth in the assay on NCI-H522 lung was 85.9%; with A549/ATCC NSCLC, 91.2%; with 786-0 renal it was 84.6%; in the assay on COLO 205 colon it was 115%; in the assay on DU-145 prostate, 107%; with K-562 leukemia it was 100%. Besides, the growth in the assay with MALME-3M melanoma was 98%; in the assay on MDA-MB-231 breast it was 93.6%; in the assay on RXF 393 renal, 103%; in the assay on SF-268 CNS, 111%; in the assay on SF-295 CNS it was 108%; in the assay on SF-539 CNS it was 93.4%. The results for the growth in the assay on UACC-257 melanoma and in the assay with M14 melanoma were 111% and 96%, respectively.
